RORgamma inh: qHTS for inhibitors of ROR gamma transcriptional activity | Nuclear receptor ROR-gamma (Mus musculus), P51450 | Drosophila S2 Gal4-RORgamma UAS-luciferase reporter, 20 h | Potency, µM (doses to about 53.6 µM), for the others: top-dose activity change, negative = inhibition, actives largely listed as inhibitors | 310,000 tested, 5.4% active | AID 2551, 2010; further: potency means the concentration at half of the fitted maximal effect; on the % scale 0 is the no-effect control and ±100 the full control effect; nearly all actives have a fitted effect of over 60% in size
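Read-out: Photinus luciferase luminescence; inhibitors lower reporter signal. Insect Schneider cells with Gal4-ROR gamma fusion under metallothionein promoter, UAS reporter; 700 uM final copper sulfate induction, 20 hr, ambient temperature.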
TRPV1 potentiator: HTS Assay for Compounds that Act as Potentiators of the Vanilloid Receptor 1; potentiation, % at 8.33 µM; TRPV1-expressing cells, Fluo-8 calcium influx, capsaicin EC20 potentiation; 320,000 tested, 0.02% active; AID 540277, 2011; Transient receptor potential cation channel subfamily V member 1 (Homo sapiens), Q8NER1; in the data active means potentiation above about 80%; inconclusive means between about 30% and that limit; further: 0% is about no effect
Target sequence (Q8NER1 whole entry, looked up): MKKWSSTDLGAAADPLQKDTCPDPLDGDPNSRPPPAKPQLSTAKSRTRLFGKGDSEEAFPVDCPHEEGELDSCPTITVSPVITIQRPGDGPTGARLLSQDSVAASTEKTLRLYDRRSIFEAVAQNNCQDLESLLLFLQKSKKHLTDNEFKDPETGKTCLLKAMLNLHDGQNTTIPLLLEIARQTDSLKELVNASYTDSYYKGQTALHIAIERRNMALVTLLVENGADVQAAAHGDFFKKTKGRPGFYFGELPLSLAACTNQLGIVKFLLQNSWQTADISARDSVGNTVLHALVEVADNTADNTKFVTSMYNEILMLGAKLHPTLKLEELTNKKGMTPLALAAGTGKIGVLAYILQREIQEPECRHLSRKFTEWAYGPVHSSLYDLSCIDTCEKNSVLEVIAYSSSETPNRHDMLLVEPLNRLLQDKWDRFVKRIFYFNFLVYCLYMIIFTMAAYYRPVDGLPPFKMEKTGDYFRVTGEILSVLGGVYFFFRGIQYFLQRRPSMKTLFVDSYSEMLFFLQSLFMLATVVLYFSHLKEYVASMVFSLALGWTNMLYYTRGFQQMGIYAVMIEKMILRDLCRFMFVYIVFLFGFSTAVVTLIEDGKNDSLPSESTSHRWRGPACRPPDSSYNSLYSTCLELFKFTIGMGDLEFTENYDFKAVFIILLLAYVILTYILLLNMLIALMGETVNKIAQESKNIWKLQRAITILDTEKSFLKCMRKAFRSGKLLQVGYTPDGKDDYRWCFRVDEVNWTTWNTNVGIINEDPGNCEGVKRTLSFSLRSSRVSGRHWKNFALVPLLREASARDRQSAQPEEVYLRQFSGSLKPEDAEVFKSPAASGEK
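Fluo-8 calcium influx in TRPV1-expressing cells, kinetic read (ex 480/em 520 nm). Compound added and read 3 min for agonist activity, followed by capsaicin at EC20 final and 2 min further read for enhancement.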
VP16 counter: VP16 counterscreen qHTS for inhibitors of ROR gamma transcriptional activity; AID 2546, 2010; 310,000 tested, 3.5% active; Drosophila S2 Gal4-VP16 UAS-luciferase, luminescence, 20 h; Potency, µM (doses to about 53.6 µM), without a hit: top-dose activity, negative = inhibition, actives largely listed as inhibitors;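 further: Gal4-VP16 expression switched on by copper sulfate through the metallothionein promoter; potency means the concentration at half of the fitted maximal effect; on the % scale 0 is the no-effect control and ±100 the full control effect; nearly all actives have a fitted effect of over 50% in size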
TRPV1 agonist: HTS Assay for Compounds that Act as Agonists of the Vanilloid Receptor 1. TRPV1-expressing cells, Fluo-8 calcium influx, agonist mode. activation, % at 8.33 µM. 320,000 tested, 0.19% active. AID 540275, 2011; in the data active means activation above about 80%; inconclusive means between about 30% and that limit; further: 0% is about no effect
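Fluo-8 calcium influx in TRPV1-expressing cells, kinetic read (ex 480/em 520 nm). Compound added and read 3 min for agonist activity, followed by capsaicin at EC20 final and 2 min further read for enhancement.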
uPA generation: qHTS for Inhibitors of Cell Surface uPA Generation | cell surface uPA generation assay, qHTS | Potency, µM (highest dose often 38.3 µM), inactives show at the highest dose activity change, negative = inhibition, most hits filed as inhibitors | 330,000 tested, 0.31% active | AID 540303, 2011; active means well fitted inhibition curve with a large enough effect; inconclusive means small, poorly fitted or top-dose-only effect; inactive means no such curve, though single readings can be large or run the other way; tested in mouse RAW 264.7 cells; further: potency means the concentration at half of the fitted maximal effect; on the % scale 0 is the no-effect control and ±100 the full control effect; nearly all actives have a fitted effect of over 55% in size
Numbers without * were called inactive; ? = inconclusive; · = no result shown; [ ] = another dose, or the depositor's remark. Sampled rows, rich in hits. Any-hit rate of the full collection: about 5.8%. Unless noted, the call rests on the fitted dose curve; in most records, active means well fitted curve in the direction sought with a large enough effect; inconclusive means small, poorly fitted or top-dose-only effect, or another doubt; inactive means no such curve, though single readings can be large; an effect the other way counts as inactive or inconclusive.

SMILES	RORgamma inh	TRPV1 potentiator	VP16 counter	TRPV1 agonist	uPA generation
C/C(=N\NC(=O)c1nnn(-c2nonc2N)c1CN1CCCCC1)c1ccccc1O	6.31µM*	-2.1	?	-0.8	0.7%
Cc1ccc(N(C(=O)CNC(=O)c2ccco2)C(C(=O)NC2CCCC2)c2cccnc2)cc1F (stereo not drawn)	-0.3%	-0.8	-0.4%	-1.8	-9.5%
O=C(CNc1ccc2ccccc2c1)NNC1=NCCC1	2.82µM*	-5.8	3.98µM*	-2.3	0.6%
O=[N+]([O-])c1cccc(/C=C/C=N/Nc2nc(N3CCCCC3)nc(N3CCCCC3)n2)c1	7.94µM*	6.7	-1.2%	11.9	-3.6%
Cc1ccsc1/C=N/n1c(C2CCCCC2)n[nH]c1=S	2.51µM*	6.9	3.16µM*	-0.5	4.7%
O=S(=O)(NCc1ccccn1)c1cc(Cl)ccc1Cl	8.91µM*	-14.9	10µM*	-0.9	-2.6%
Cc1ccnc(N/C=C/C(=O)c2ccc(Br)cc2)c1	?	17.2	?	5.8	-10.8%
O=c1c2ccccc2cnn1CCOc1ccccc1	4.47µM*	-12.0	3.98µM*	23.8	-5.8%
Cc1cccc(NC(=S)NC2CCSc3ccccc32)c1 (stereo not drawn)	3.55µM*	8.8	5.62µM*	?	-0.9%
Cc1cccc(CNc2ncncc2-c2cccc(C#N)c2)c1	27.7%	·	5.5%	·	·
Oc1c(N=NC(=S)Nc2ccccc2F)c2ccccc2n1Cc1ccccc1F	2.51µM*	6.0	3.98µM*	-1.3	?
CCC1(c2ccc(F)cc2)NC(=O)N(CC(=O)N2CCN(C(=O)c3cccs3)CC2)C1=O (stereo not drawn)	·	-1.9	·	0.1	12.8%
COc1cc(NC(=S)Nc2ccc(OC(F)F)cc2)cc(OC)c1	10µM*	0.5	?	0.9	-1.8%
CCN(CC)CCN(CC(=O)Nc1c(C)cc(C)cc1C)C(=O)c1ccccc1	-1.1%	4.6	-4.8%	-3.6	7.1%
O=C1C(C=Nc2ccc(F)cc2)=C(O)c2ccccc21	-28.8%	-10.2	-6.6%	4.0	-4.4%
CCOc1ccc(C2C=C(c3ccc(C)cc3)Nc3ncnn32)cc1 (stereo not drawn)	11.2µM*	-13.4	-6.0%	21.2	·
Cc1ccc(C(=O)N/N=C/c2nc3ccccc3n2C)cc1	11.2µM*	-2.8	-11.0%	-6.5	-17.5%
COc1cc(NC(=O)c2ccccc2)c(OC)cc1NC(=O)Cc1ccc(Br)cc1	?	-5.9	11.2µM*	24.0	0.7%
OC(COCCOc1ccc(Br)cc1)CN1CCCCC1 (stereo not drawn)	11.7%	3.9	-8.7%	2.6	3.0%
O=C(Oc1ccccc1)N1CCC2(CCCN(c3ccc(-c4ccccc4)cc3)C2)CC1	-0.7%	·	-0.6%	·	·
Cn1cc(C(=O)N/N=C/C(Br)=C/c2ccccc2)ccc1=O	?	-26.1	?	29.4	5.62µM*
O=C1NC2(CCCCCC2)N=C1c1ccc(Br)cc1	1.8%	13.9	-3.1%	1.1	8.0%
Cc1c(C(=O)N/N=C/c2ccoc2)cccc1[N+](=O)[O-]	-4.3%	-12.2	?	1.0	9.3%
CCN(CC)C(=O)CSC(Nc1ccc(F)cc1)=C(C#N)C#N	2.3%	5.7	-2.2%	-0.6	2.6%
O=C(C1CCCN1S(=O)(=O)c1cccc2nsnc12)N1CCCCCC1 (stereo not drawn)	-5.4%	13.5	4.2%	0.7	7.0%
SMILES	RORgamma inh	TRPV1 potentiator	VP16 counter	TRPV1 agonist	uPA generation
COc1ccc(NC(=O)N2CCCCC2c2cccnc2)cc1 (stereo not drawn)	29.8%	14.8	11.9%	3.3	6.9%
CC(C)C1C(=O)N(S(C)(=O)=O)[C@H]2CCN(C(=O)/C=C/CN3CCCCC3)[C@@H]12 (stereo partly drawn)	19.9%	·	3.8%	·	·
COc1cccc(/C=N/Nc2nc(Nc3ccc([N+](=O)[O-])cc3)nc(N3CCCC3)n2)c1O	4.47µM*	4.9	-13.6%	3.8	-8.5%
O=C(N/N=C/c1ccccc1O)C1CC(=O)N(c2ccc(Cl)cc2)C1 (stereo not drawn)	0.891µM*	-9.4	1.12µM*	?	?
COc1ccc(OCCCC(=O)Nc2cc(Cl)ccc2-n2cncn2)cc1	·	12.4	·	-1.9	-20.6%
CN(C)c1ccc(C(=O)/C=C/c2ccccc2)cc1	11.2µM*	-5.9	?	?	-10.8%
CCn1c(-c2cc3ccccc3cc2O)n[nH]c1=S	11.2µM*	-1.0	?	-1.8	0.5%
Cc1cnc(NC(=O)CSc2nnc(Cc3ccccc3)o2)s1	10µM*	·	3.8%	·	·
O=C(N/N=C/c1ccc([N+](=O)[O-])o1)c1sc2ccccc2c1Cl	2.51µM*	-9.2	3.16µM*	10.7	?
C=C(C)C1CC=C(C)/C(=N/NC(=S)Nc2ccccc2)C1 (stereo not drawn)	1.12µM*	-4.5	1.12µM*	-4.7	2.4%
CC(C)C[C@@H](CC(=O)N[C@@H](CCCN)CC(=O)N[C@@H]1CCCC[C@H]1C(=O)N[C@H](CC(=O)N[C@@H](CCC(=O)O)CC(=O)O)Cc1c[nH]c2ccccc12)NC(=O)[C@@H]1CCCC[C@H]1N	-1.1%	·	-3.1%	·	·
CCOc1ccc(Br)cc1C1=NN(C(C)=O)C(c2ccc([N+](=O)[O-])s2)O1 (stereo not drawn)	?	0.1	?	-1.7	6.31µM*
Cn1c(NC(=O)c2cccc(Cn3cc(Cl)cn3)c2)nc2ccccc21	1.78µM*	9.8	2.82µM*	3.3	-1.6%
COc1ccc([N+](=O)[O-])cc1NC(=O)C(C)NNC(=O)c1cccc([N+](=O)[O-])c1 (stereo not drawn)	·	·	·	·	1.3%
Oc1c(/C=N/Nc2cccc3cccnc23)ccc2ccccc12	12.6µM*	-3.6	?	3.9	-0.1%
CC(/C=N/n1c(-c2ccc(Cl)cc2)n[nH]c1=S)=C\c1ccco1	3.16µM*	4.3	3.98µM*	0.9	-5.8%
CC(C)Oc1cccc(-c2cc(C(=O)N3CCN(c4ncccn4)CC3)c3ccccc3n2)c1	-9.5%	8.3	11.2µM*	-7.0	·
S=C(NCCc1ccccc1)Nc1ncccn1	·	·	·	·	-3.2%
O=C1c2ccccc2C(=O)c2c(NCc3cccnc3)cccc21	-19.5%	-10.3	3.16µM*	-1.2	6.7%
O=c1ccn(-c2cccc(C(F)(F)F)c2)nc1-c1ccn(-c2cccc(Cl)c2)n1	?	1.5	-5.4%	2.2	-1.0%
CCN1C(=O)c2ccccc2Sc2ccc(C(=O)NCCCN(CC(C)C)CC(C)C)cc21	-3.5%	0.4	-6.0%	0.9	-2.0%
Cc1ccc(NC(=O)C(=S)NCc2ccco2)cc1	1.1%	-13.4	11.0%	13.9	7.5%
COc1ccc(SCC(Cc2ccccc2)N2CCN(CCc3ccccc3)CCC2=O)cc1 (stereo not drawn)	?	·	-10.4%	·	·
Cc1ccc(S(=O)(=O)/C=C/c2ccccc2)cc1	-8.7%	10.0	-2.8%	11.3	2.9%

Screens deposited in PubChem by National Center for Advancing Translational Sciences (NCATS).
